Inconclusive results are not listed. Activity calls are given as the source filed them. Calls follow the shape of the dose curve; as a rule, active = well fitted curve in the direction sought with a large enough effect; inconclusive = small, poorly fitted or top-dose-only effect, or another doubt; inactive = no such curve, though single readings can be large; an effect the other way counts as inactive or inconclusive.
Tests used:
[1] = qHTS of pediatric cancer cell lines to identify multiple opportunities for drug repurposing: Confirmatory screen for LAN-5 cells (AID 1347113); also: nearly all actives have a fitted effect of over 65% in size
In short: (§1)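 Cells (500-1,000/well) in growth media were settled 5 h at 37 degrees C, then given compounds for 48 h. Viability was read as CellTiter-Glo luminescence. Primary runs used MIPE at 11 points (0.78 nM-46 µM) and NPC at 8 points (0.59 nM-46 µM); follow-ups used 11 points.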

[2] = qHTS of pediatric cancer cell lines to identify multiple opportunities for drug repurposing: Confirmatory screen for NB-EBc1 cells (AID 1347115);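 also: cells exposed to compound for 48 h before the viability read; nearly all actives have a fitted effect of over 45% in size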
In short: as §1

[3] = qHTS of pediatric cancer cell lines to identify multiple opportunities for drug repurposing: Confirmatory screen for SJ-GBM2 cells (AID 1347116); also: nearly all actives have a fitted effect of over 60% in size
In short: (§2)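 Viability measured as metabolically active cells via CellTiter-Glo luminescence following 48 hours of compound exposure, 11-point dilutions in confirmatory testing. 500-1,000 cells/well plated 5 hours before dosing; controls were DMSO and 2.3 µM bortezomib.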

[4] = qHTS of pediatric cancer cell lines to identify multiple opportunities for drug repurposing: Confirmatory screen for BT-37 cells (AID 1347117); settings: BT-37 pediatric cancer cells, viability; activity change, negative = cytotoxic: at 45.9 µM (top of the series); also: nearly all actives have a fitted effect of over 55% in size
In short: as §1

[5] = qHTS of pediatric cancer cell lines to identify multiple opportunities for drug repurposing: Confirmatory screen for TC32 cells (AID 1347118);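 also: cells exposed to compound for 48 h before the read; nearly all actives have a fitted effect of over 65% in size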
In short: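 qHTS, TC32, 48 h drug treatment, CellTiter-Glo luminescence as a proxy for metabolically active cells; primary top concentration 46 µM (MIPE 11-pt, NPC 8-pt); confirmatory 11-pt.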

[6] = qHTS of pediatric cancer cell lines to identify multiple opportunities for drug repurposing: Confirmatory screen for MG 63 (6-TG R) cells (AID 1347119); also: nearly all actives have a fitted effect of over 55% in size
In short: as §1

[7] = qHTS of pediatric cancer cell lines to identify multiple opportunities for drug repurposing: Confirmatory screen for control Hh wild type fibroblast cells (AID 1347121); also: nearly all actives have a fitted effect of over 70% in size
In short: as §1

[8] = qHTS of pediatric cancer cell lines to identify multiple opportunities for drug repurposing: Confirmatory screen for U-2 OS cells (AID 1347122); also: nearly all actives have a fitted effect of over 65% in size
In short: as §1

[9] = qHTS of pediatric cancer cell lines to identify multiple opportunities for drug repurposing: Confirmatory screen for Rh41 cells (AID 1347123);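 also: 48 h compound exposure; nearly all actives have a fitted effect of over 60% in size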
In short: as §1

[10] = qHTS of pediatric cancer cell lines to identify multiple opportunities for drug repurposing: Confirmatory screen for DAOY cells (AID 1347114); also: nearly all actives have a fitted effect of over 65% in size
In short: as §2

Measured: Potency
Potency is read from the fitted curve at half-maximal effect.

COc1ccc(C=Cc2cc(OC)c(OC)c(OC)c2)cc1NC(=O)[C@H](N)CO
active: [1] 0.414 µM | [2] 0.0522 µM | [3] 0.827 µM | [4] 0.0737 µM | [5] 0.0465 µM | [6] 0.0465 µM | [8] 0.117 µM | [9] 0.104 µM
inactive: [7]

CCC(C(=O)O)C1CCC(C)C(C(C)C(O)C(C)C(=O)C(CC)C2OC3(C=CC(O)[C@@]4(CC[C@](C)(C5CC[C@@](O)(CC)C(C)O5)O4)O3)C(C)CC2C)O1 (stereo partly drawn)
active: [1] 1.17 µM | [10] 3.29 µM | [8] 7.37 µM | [9] 1.47 µM
inactive: [4] | [5] | [6]

COc1ccc2c(c1OC)C(=O)OC2[C@H]1c2c(cc3c(c2OC)OCO3)CCN1C (stereo partly drawn)
active: [5] 2.93 µM
not listed: [6] | [9] | [10]
inactive: all other assays above

CO[C@@H]1[C@@H](O)[C@H](O)[C@@H](n2c3c(Cl)cccc3c3c4c(c5c6cccc(Cl)c6[nH]c5c32)C(=O)NC4=O)O[C@@H]1CO
active: [1] 1.65 µM | [2] 1.47 µM | [3] 5.22 µM | [4] 0.827 µM | [5] 0.737 µM | [6] 1.31 µM | [8] 4.14 µM | [9] 5.85 µM
inactive: [7]

COc1cc2c(cc1OC)[C@@H]1C(=O)c3ccc4c(c3O[C@@H]1CO2)C=CC(C)(C)O4
active: [1] 3.69 µM | [10] 0.185 µM | [2] 0.827 µM | [4] 2.08 µM | [6] 0.104 µM | [7] 0.293 µM | [8] 0.329 µM | [9] 13.1 µM

Oc1ccc(-c2ccc(-c3cc(Nc4cccc(CNC5CC5)c4)n[nH]3)cc2)c(O)c1
active: [1] 2.33 µM | [10] 6.57 µM | [3] 14.7 µM | [4] 6.57 µM | [5] 2.33 µM | [8] 5.22 µM | [9] 3.69 µM
inactive: [6] | [7]

CCOC(=O)N1CCN([N+]([O-])=NOc2ccc([N+](=O)[O-])cc2C#N)CC1
active: [1] 4.65 µM | [10] 2.33 µM | [4] 3.29 µM | [5] 2.33 µM | [9] 18.5 µM
inactive: [7]

COc1cccc2c1C(=O)c1c(O)c3c(c(O)c1C2=O)C[C@@](O)(C(=O)CO)C[C@@H]3O[C@H]1C[C@H](N)[C@H](OC2CCCCO2)[C@H](C)O1 (stereo partly drawn)
active: [1] 1.17 µM | [2] 1.65 µM | [4] 0.928 µM | [5] 0.465 µM | [6] 1.47 µM | [9] 2.93 µM

CC(C(C)N1CC(=O)NC(=O)C1)N1CC(=O)NC(=O)C1 (stereo not drawn)
active: [4] 9.27 µM | [5] 4.14 µM | [6] 5.22 µM
not listed: [2] | [3]
inactive: all other assays above

Cc1nc(NC(=O)N2CCC[C@@H]2C(N)=O)sc1-c1ccnc(C(C)(C)C(F)(F)F)c1
inactive: [10] | [7]
active: [1] 2.93 µM | [2] 16.5 µM | [5] 5.22 µM | [6] 6.57 µM | [8] 14.7 µM | [9] 2.61 µM

COc1cccc2c1C(=O)c1c(O)c3c(c(O)c1C2=O)C[C@@](O)(C(C)=O)C[C@H]3O[C@H]1C[C@H](N)[C@H](O)[C@H](C)O1
active: [1] 0.185 µM | [10] 3.69 µM | [3] 1.31 µM | [4] 0.165 µM | [5] 0.117 µM | [6] 0.233 µM | [8] 7.37 µM | [9] 0.585 µM

Cn1c(Nc2ccc(C(F)(F)F)cc2)nc2cc(Oc3ccnc(-c4ncc(C(F)(F)F)[nH]4)c3)ccc21
active: [1] 18.5 µM | [2] 16.5 µM | [4] 4.65 µM | [5] 0.928 µM | [6] 13.1 µM
inactive: [3]

COc1ccc(C[C@@H](C)[C@@H](C)Cc2ccc(OC)c(OC)c2)cc1OC
active: [10] 11.7 µM | [5] 4.14 µM | [6] 9.27 µM
inactive: [1] | [3] | [8]

CCCCC(=O)O[C@]1(C(=O)CO)[C@@H](C)C[C@H]2[C@@H]3CCC4=CC(=O)C=C[C@]4(C)[C@@]3(F)[C@@H](O)C[C@@]21C
not listed: [2] | [5]
inactive: all other assays above

CCOC(=O)C1=C(C)NC(=S)NC1c1cccc(O)c1 (stereo not drawn)
active: [5] 3.69 µM | [8] 20.8 µM
inactive: [1] | [2] | [6] | [7]

O=C(C=CC=Cc1ccc2c(c1)OCO2)N1CCCCC1
active: [5] 10.4 µM
not listed: [1]
inactive: all other assays above

NS(=O)(=O)OC[C@@H]1C[C@@H](n2ccc3c(N[C@H]4CCc5ccccc54)ncnc32)C[C@H]1O
not listed: [1] | [9] | [10]
inactive: all other assays above

O=C1NC(=O)C(=Cc2ccc3nccc(-c4ccncc4)c3c2)S1
active: [10] 8.27 µM | [6] 1.04 µM | [8] 2.61 µM | [9] 2.61 µM
inactive: [2] | [5]

Cn1cc(CNCC2CCN(c3ncc(C(=O)NO)cn3)CC2)c2ccccc21
active: [10] 0.261 µM | [3] 0.208 µM | [6] 0.131 µM | [7] 1.31 µM | [8] 0.208 µM | [9] 0.0329 µM

CC(=O)N1CCN(c2ccc(OCc3nn(C)c(C)c3-c3cccc4c(CCCOc5cccc6ccccc56)c(C(=O)O)n(Cc5cccnc5)c34)cc2)CC1
inactive: [2] | [4] | [6] | [7] | [8]

CC(=O)O[C@@]12CO[C@H]1C[C@H](O)[C@@]1(C)C(=O)[C@H](O)C3=C(C)[C@@H](OC(=O)C(O)[C@@H](NC(=O)OC(C)(C)C)c4ccccc4)C[C@@](O)([C@@H](OC(=O)c4ccccc4)[C@@H]21)C3(C)C (stereo partly drawn)
inactive: [1] | [7]
active: [5] 0.0059 µM | [6] 0.0074 µM | [9] 0.0104 µM

CS(=O)(=O)N1CCc2c(-c3cnc(N)nc3)nc(N3CCOCC3)nc21
active: [1] 1.17 µM | [3] 7.37 µM | [4] 5.85 µM | [5] 1.85 µM | [6] 0.585 µM | [8] 1.85 µM | [9] 1.85 µM

C=Cc1c(C)c2cc3nc(cc4[nH]c(cc5nc(cc1[nH]2)C(C)=C5CCC(=O)O)c(CCC(=O)OC)c4C)[C@@]1(C)C3=CC=C(C(=O)OC)[C@H]1C(=O)OC
inactive: [2] | [3] | [7] | [8]

CC(N[C@H]1CCCC[C@H]1NC(=O)c1ccc(Cl)cc1)c1cccc2ccccc12 (stereo partly drawn)
active: [1] 14.7 µM | [4] 23.3 µM | [5] 5.85 µM | [6] 23.3 µM

CCc1cnn2c(NCc3ccc[n+]([O-])c3)cc(N3CCCC[C@@H]3CCO)nc12
inactive: [10] | [7] | [8] | [9]

From PubChem BioAssay (NCATS)
